Results taken from ChEMBL document CHEMBL3988442, “University of Dundee, Small-Polar-MMV Screening Library” (2021).
Hit rate of the full screen: of about 48,000 compounds, about 13,000 (27%) showed an effect of 50% or more. Some of the results follow.

Test system: Wolbachia pipientis
Assay: Anti-Wolbachia Cell-Based Screen
Type: functional
Design: scale not given: in the data most compounds retested in dose-response had high values
Conditions: 5 µM

Compound	Percent Effect [%]
Cc1cnc(NCc2ccc(S(=O)(=O)N(C)C(C)C)cc2)nc1C	-3.312
Cc1cc(N(C)C)nc(C2(C)CCCN2CC(N)=O)n1 (stereo not drawn)	87.15
Cc1cc(C)c2nc(CN3CCC(CN)CC3)cc(O)c2c1	-3.326
CNc1nc(CNC(=O)Nc2cccc(-c3nnco3)c2)cs1	-5.762
CCn1c(CC2CCN(C(=O)C3CCOC3)CC2)nn(C)c1=O (stereo not drawn)	3.513
CCN1CCN(c2ccc(CNC(=O)c3c(C)noc3C)cn2)CC1	9.474
COc1ccc(OC)c(CNCCc2cc(F)cc3c2OCOC3)c1	17.88
CCc1nc2n(n1)CC(NCc1cc(OC)c3c(c1)OCO3)CC2 (stereo not drawn)	105
CCc1cnc(NCC(C)Oc2cccnc2)nc1 (stereo not drawn)	7.623
COc1ccc(OC2CCN(C(=O)C(C)Cn3cccn3)CC2)cc1 (stereo not drawn)	-7.925
CCN1CCN(c2ccc(C(=O)NC(C)c3ccncc3)cc2)CC1 (stereo not drawn)	-3.258
CCC(C)CNC(=O)[C@@H]1CCCN1c1nccc(Nc2ccccc2)n1 (stereo partly drawn)	83.24
CC1c2ncc(Cn3cccn3)n2CCN1S(=O)(=O)C1CC1 (stereo not drawn)	92.87
Cn1cc(CN2CCC(c3[nH]ncc3S(C)(=O)=O)C2)cn1 (stereo not drawn)	89.03
CC1(Cc2ccc(F)cc2)Cc2cc(C(=O)NCCO)ccc2O1 (stereo not drawn)	96.1
COc1cc2c(cc1OC)S(=O)(=O)N(Cc1ccccc1C)C2=O	-3.651
COc1ccc2c(c1)C(=O)N(C)C1(CCN(CC=C(C)C)CC1)N2	-3.399
CNc1nc(C2CCCCN2C(=O)COC)nc2c1CN(C)CC2 (stereo not drawn)	112
CN1C[C@H](O)[C@]2(CCN(Cc3ccc(OC(F)(F)F)cc3)C2)S1(=O)=O	118.4
c1ccc(-c2noc3c2CN(CC2CC2)CC3)cc1	5.665
CC(C)NC(=O)C1Cc2nc(-c3ccsc3)sc2N1CC1CC1 (stereo not drawn)	78.87
CCc1ccc(C(=O)NCc2ccnc(C)n2)cc1	0.2592
CCC(=O)N(CCN(C)C)Cc1ccc(F)c(F)c1	182.8
CC(=O)Nc1ccc([C@@H](O)[C@H]2COCC(=O)N2CC(C)C)cc1	-7.535
Cn1nccc1-c1nnn2c1COCC(CNC1CCOCC1)C2.O=C(O)C(F)(F)F.O=C(O)C(F)(F)F (stereo not drawn)	88.78

Compound	Percent Effect [%]
CC(C)(C)CN1CCCC(c2nccnc2Nc2cnccn2)C1 (stereo not drawn)	141
CC(C)CCN(C(=O)Nc1cccc(C(=O)N(C)C)c1)C1CC1	-4.492
CCC(=O)N1CCCC(c2ncc3c(n2)CCN(C)C3)C1 (stereo not drawn)	111.8
COC(=O)c1cccc(C(=O)N2CCN(c3ccc(OC)cc3)CC2)n1	142.3
CN1CCN(C[C@@H]2CN(C(=O)c3ccccc3C#N)C[C@@H]2CO)CC1	6.523
O=C(CCc1ccccc1)NCC1CCN(Cc2ccsc2)CC1	3.98
CCCc1nc(CNCC2CCCN2c2cccnn2)no1 (stereo not drawn)	124.8
CC(C(=O)NCc1ccnc(N(C)C)c1)n1cncn1 (stereo not drawn)	-16.73
CN(C(=O)Nc1ccccn1)C1CCCN(c2ccccc2)C1=O (stereo not drawn)	-3.011
CC(C)(C)CC1CCCN1Cc1nc(-c2ccco2)no1 (stereo not drawn)	1.615
Cn1ccnc1CN1CCN2C[C@H](OCc3ccccc3)C[C@H]2C1.O=C(O)C(F)(F)F.O=C(O)C(F)(F)F	-3.164
Cc1cc(N2CCc3c(ncn3C)C2)nc(N)n1	-0.5866
CC1CCCCN1C(=O)c1ccc2c(c1)OCCCO2 (stereo not drawn)	-1.264
COc1cccc(OC)c1CN1CC(O)CN(S(C)(=O)=O)CC1=O (stereo not drawn)	127.9
COc1cccc(OC2CN(C(=O)c3cc(CC(C)C)nn3C)C2)c1	-45.28
COCCN(Cc1ccccc1Cl)C(=O)c1c(C)cc(C)[nH]c1=O	2.486
CCN(C)C[C@@H]1CN(Cc2cccc(Cl)c2)C[C@@H]1CO	-21.33
CN1CCN(Cc2ccccc2CNC(=O)c2ccc(Br)cc2)CC1	1.874
O=C(CCc1ccccc1)NCC1CCN(Cc2cccs2)CC1	102.9
O=C(c1nc(=O)[nH][nH]1)N1CCCCCC1	-25.91
Cn1nccc1-c1ccc2nc(C3CCN(CCO)CC3)nn2c1.O=C(O)C(F)(F)F	-15.06
COCC(=O)NCCSCCOc1cccc(Br)c1	5.807
O=C(O)C(F)(F)F.O=C(c1cccnc1)N1CCC2(CCN(C(=O)c3ccco3)CC2)C1	98.34
c1cnc(-c2nc(CN3CCn4c(nnc4C4CC4)C3)cs2)nc1	13.95
CN1Cc2ccccc2CC2(CCN(c3ncc(F)cn3)CC2)C1=O	-14.24

Compound	Percent Effect [%]
Cc1cc(C)n(CC(C)CNC(=O)N(C)Cc2ccco2)n1 (stereo not drawn)	23.18
O=c1[nH]c2nc(NCC3CCCO3)ncc2c(=O)n1-c1ccc(F)cc1 (stereo not drawn)	-3.035
C1CN(c2nc3c(c(NC4CC4)n2)CN(CC2CCOC2)CC3)CCO1 (stereo not drawn)	-9.007
CCOCCNC(=O)c1cccnc1N1CCCC1c1ccccn1 (stereo not drawn)	122.4
COCCN1CCC2(CC1)CN(Cc1cccc(C)n1)C(=O)CO2	94.2
COCCn1cnc2ccc(NC(=O)C3CC3)cc2c1=O	108.4
COCCN(C/C=C/c1ccccc1)Cc1[nH]cnc1C	0.6053
CC(C(=O)Nc1ccnn1C(C)C)N1CCN(Cc2ccon2)CC1 (stereo not drawn)	9.174
Cc1cnc(CCNC(=O)NCCOc2ncccc2Cl)s1	-4.9
CSC(C)C(=O)N1CCCN(c2ncccc2C#N)CC1 (stereo not drawn)	94.48
Cc1ccc(S(C)(=O)=O)cc1C(=O)NS(=O)(=O)c1cccs1	20
COc1cc2c(cc1C(=O)N1CC(c3ccncc3)C1)CCC2	-5.879
Cc1noc(C)c1CCCNC(=O)C1CCN(C(=O)C2CCC2)CC1	9.148
COCCC1(CO)CCCN(C(=O)c2ccc(C(C)C)[nH]c2=O)C1 (stereo not drawn)	9.971
CS(=O)(=O)CCC(=O)N(CCc1cccc(F)c1)C1CC1	102.1
CC(C)c1nn(CC(=O)N2CCCCC2)c(=O)c2c1cnn2C(C)(C)C	-4.82
O=C(O)C(F)(F)F.O=S(=O)(C1CC1)N1CC[C@H]2OCC[C@@]2(COc2ncccc2F)C1	-5.546
COc1ccc(Cc2nnc3n2N=C(C(C)(C)C)CS3)cc1	3.244
COCc1nc(N(C)CCSc2ccccc2)c2cnn(C)c2n1	-20.02
COc1ccc(CC(=O)N2Cc3nccn3CC(CN(C)C)C2)cc1.O=C(O)C(F)(F)F (stereo not drawn)	100.3
COc1ccc(-n2cccn2)c(CN2CCOCC(CN(C)C)C2)c1 (stereo not drawn)	-24.66
O=C(NC[C@H]1CCCC[C@H]1O)c1cccc2[nH]c(-c3ccco3)nc12	127.5
CC1CCN(CCNC(=O)C2CCN(C(=O)C(C)(C)C)CC2)CC1	2.038
